Source: the supplement of paper PMC9844399
Counter-ions that a name gives are not always drawn.

system: HeLa; assay: nuclear count per well, robust Z-score vs DMSO; higher = more cells (less toxicity); details: 10 µM; 6 h
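Wherever MALAT1 nuclear FISH intensity, robust Z-score vs DMSO is given: High-content confocal imaging of branched-DNA amplified FISH in 384-well plates, Hoechst-defined nuclei, score is well value minus plate DMSO median over DMSO robust SD, four wells per compound.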
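Wherever nuclear count per well, robust Z-score vs DMSO is given: Hoechst-stained nuclei counted by automated confocal imaging of four fields per well in 384-well plates, with the robust Z-score based on the per-plate DMSO median and robust SD.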

SMILES	nuclear count per well
N#CC(C#N)=Cc1ccc([N+](=O)[O-])c(O)c1 [Tyrphostin AG-126]	-0.177
COc1cccc2c1cc([N+](=O)[O-])c1c(C(=O)O)cc3c(c12)OCO3 [Aristolochic acid]	0.192
C[C@H]1O[C@@H](n2cnc3c(N)ncnc32)C[C@@H]1O [2',5'-Dideoxyadenosine]	0.886
CCCCNC(=O)n1c(NC(=O)OC)nc2ccccc21 [Benomyl]	-1.27
CC[C@@H](C(N)=O)N1CCCC1=O [Levetiracetam]	-0.202
C[C@H]1C(=O)O[C@@H]2CCN3CC=C(COC(=O)[C@](C)(O)[C@]1(C)O)[C@H]23 [Monocrotaline]	1.08

system: HeLa; assay: MALAT1 nuclear FISH intensity, robust Z-score vs DMSO; higher = more nuclear MALAT1 lncRNA, active = -3 or less; details: 10 µM; 6 h

SMILES	MALAT1 nuclear FISH intensity
C[C@@]1(CO)[C@H](O)CC[C@@]2(C)[C@H]1CC[C@H]1C[C@@H]3C[C@@]12CC[C@]3(O)CO [Aphidicolin]	0.0976 (inactive)
O=C(Nc1ccccc1)N(Cc1ccc(Cl)cc1)C1CCCC1 [Pencycuron]	-0.114 (inactive)
CO[C@@H]1C[C@@H](C[C@H]2CC[C@H](C)[C@H]([C@@H](C)C(=O)O)O2)O[C@]2(O[C@](C)([C@H]3CC[C@@](C)([C@@H]4O[C@@H]([C@H]5O[C@@](O)(CO)[C@H](C)C[C@@H]5C)C[C@@H]4C)O3)C[C@H]2C)[C@@H]1C [Nigericin]	1.64 (inactive)
Cc1cccc([C@H](C)c2c[nH]cn2)c1C	-1.19 (inactive)
CC1C=CC=CCCC=CC=CC=CC=CC(OC2OC(C)C(O)C(N)C2O)CC2OC(O)(CC(O)C(O)CCC(O)CC(O)CC(O)CC(=O)OC(C)C(C)C1O)CC(O)C2C(=O)O (stereo not given) [Nystatin]	-0.0447 (inactive)
C#CCN(C)C(C)Cc1ccccc1 (stereo not given) [Deprenyl]	0.141 (inactive)
CC[C@@]1(O)C(=O)OCc2c1cc1n(c2=O)Cc2cc3ccccc3nc2-1 [Camptothecin]	-5.46 (active)
C[C@H](CCC(=O)O)C[C@H](C)C[C@H](C)C(=O)/C=C(\O)[C@H](C)C[C@H](C)C/C=C/[C@@H](C)[C@@H](O)[C@@H](C)[C@@H](O)C[C@@H]1CC[C@@](C)([C@H]2CC[C@@](C)([C@@H](C)O)O2)O1	-1.36 (inactive)
CN1C(=O)C(O)N=C(c2ccccc2)c2cc(Cl)ccc21 (stereo not given) [Temazepam]	-0.814 (inactive)
CCCCCc1cc(O)c2c(c1)OC(C)(C)C1CCC(C(=O)O)=CC21 (stereo not given) [Tetrahydrocannabinol-7-oic acid]	-0.0492 (inactive)
CO/C=C(/C(=O)OC)c1ccccc1Oc1cc(Oc2ccccc2C#N)ncn1 [Azoxystrobin]	-2.13 (inactive)
CC(C)(c1ccc(OCC2CO2)cc1)c1ccc(OCC2CO2)cc1 (stereo not given)	-1.21 (inactive)
Cc1cc2c(C(C)C)c(O)c(O)c(C=O)c2c(O)c1-c1c(C)cc2c(C(C)C)c(O)c(O)c(C=O)c2c1O [Gossypol from cotton seeds]	2.4 (inactive)
C=C1C[C@@H]2[C@H](CC[C@]3(C)C(=O)CC[C@@H]23)[C@@]2(C)C=CC(=O)C=C12 [Exemestane]	0.212 (inactive)
CC(C)C[C@H]1C(=O)N2CCC[C@H]2[C@]2(O)O[C@](NC(=O)[C@@H]3C=C4c5cccc6[nH]c(Br)c(c56)C[C@H]4N(C)C3)(C(C)C)C(=O)N12 [Bromocriptine Mesylate]	0.805 (inactive)
N#CC(C#N)=Cc1ccc(O)cc1 [Tyrphostin-8]	-0.39 (inactive)
COC[C@@H](NC(C)=O)C(=O)NCc1ccccc1 [Lacosamide]	0.22 (inactive)
O=c1c2ccccc2[se]n1-c1ccccc1 [Ebselen]	0.973 (inactive)
N#CC(C#N)=Cc1cc(O)c(O)c([N+](=O)[O-])c1	-0.588 (inactive)
CCCCCC1OC1C/C=C\CCCCCCCC(=O)O (stereo not given) [Leukotoxin B (12,13-EODE)]	0.812 (inactive)
CN(C)C(=O)Oc1ccc[n+](C)c1 [Pyridostigmine Bromide]	0.356 (inactive)
O=[N+]([O-])O[C@H]1CO[C@H]2[C@@H]1OC[C@H]2O[N+](=O)[O-] [Isosorbide Dinitrate]	-0.945 (inactive)
CN1[C@@H]2C[C@@H](OC(=O)[C@H](CO)c3ccccc3)C[C@H]1[C@@H]1O[C@@H]12	-0.891 (inactive)
CN1[C@@H]2CC[C@H]1C[C@@H](OC(=O)C(CO)c1ccccc1)C2 (stereo not given in full) [Atropine Sulfate Monohydrate]	-0.542 (inactive)
